Tests used:
Assay in all cases: DAPPL (digital affinity profiling via proximity ligation, sequencing); 10 mM Tris-HCl pH 7.5, 50 mM NaCl, 1 mM DTT, 4% glycerol, room temperature, 30 min; GST-TFs on glutathione beads, 16-mer random dsDNA library, 0.1% formaldehyde crosslink after washing; high values mean tight binding
FEV = molecular target: T1, FEV (Homo sapiens, UniProt Q99581 1-238); conditions: protein: recombinant; tags: N-terminal GST; dsDNA, one strand shown
T1 sequence: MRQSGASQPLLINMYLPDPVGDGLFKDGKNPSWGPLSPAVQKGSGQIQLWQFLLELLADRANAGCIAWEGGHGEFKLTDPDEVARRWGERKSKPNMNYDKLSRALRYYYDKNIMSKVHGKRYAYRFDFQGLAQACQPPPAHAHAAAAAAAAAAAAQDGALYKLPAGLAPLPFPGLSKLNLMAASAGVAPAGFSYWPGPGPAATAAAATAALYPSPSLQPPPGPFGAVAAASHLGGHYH
Method in brief: (§1)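 Sequencing on an Illumina NextSeq500 followed washing, crosslinking with 0.1% formaldehyde, proximity ligation (BsaI/T4 ligase, 1 h, 37 °C) and PCR amplification of pools that had been incubated for 30 min at room temperature with 200 nmole of a random double-stranded 16-mer DNA library in Tris/NaCl/DTT/glycerol buffer. Each pool held DNA-barcoded human transcription factors, expressed in yeast as GST fusions and captured on glutathione beads, plus a tag-only sample. Binding signal is a hexamer's read frequency for a factor divided by its frequency in the tag-only sample.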

ETV5 = ETV5 (Homo sapiens, UniProt P41161 1-510); conditions: protein: recombinant; tags: N-terminal GST; dsDNA, one strand shown
Method in brief: as §1

HSF1 = HSF1 (Homo sapiens, UniProt Q00613 1-529); conditions: protein: recombinant; tags: N-terminal GST; chain copies: 3; dsDNA, one strand shown
Method in brief: as §1

SPIC = molecular target: T2, SPIC (Homo sapiens, UniProt Q8N5J4 1-248); conditions: protein: recombinant; tags: N-terminal GST; dsDNA, one strand shown
T2 sequence: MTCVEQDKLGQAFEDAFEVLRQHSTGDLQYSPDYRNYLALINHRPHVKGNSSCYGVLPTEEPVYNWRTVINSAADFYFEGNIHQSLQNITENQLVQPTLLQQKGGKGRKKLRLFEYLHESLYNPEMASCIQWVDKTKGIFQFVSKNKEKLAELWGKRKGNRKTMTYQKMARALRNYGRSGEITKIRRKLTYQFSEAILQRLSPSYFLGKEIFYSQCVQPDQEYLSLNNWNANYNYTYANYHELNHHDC
Method in brief: as §1

ELF4 = ELF4 (Homo sapiens, UniProt Q99607 1-663); conditions: protein: recombinant; tags: N-terminal GST; dsDNA, one strand shown
Method in brief: as §1

ELK4 = molecular target: T3, ELK4 (Homo sapiens, UniProt P28324-2 1-405); conditions: protein: recombinant; tags: N-terminal GST; dsDNA, one strand shown
T3 sequence: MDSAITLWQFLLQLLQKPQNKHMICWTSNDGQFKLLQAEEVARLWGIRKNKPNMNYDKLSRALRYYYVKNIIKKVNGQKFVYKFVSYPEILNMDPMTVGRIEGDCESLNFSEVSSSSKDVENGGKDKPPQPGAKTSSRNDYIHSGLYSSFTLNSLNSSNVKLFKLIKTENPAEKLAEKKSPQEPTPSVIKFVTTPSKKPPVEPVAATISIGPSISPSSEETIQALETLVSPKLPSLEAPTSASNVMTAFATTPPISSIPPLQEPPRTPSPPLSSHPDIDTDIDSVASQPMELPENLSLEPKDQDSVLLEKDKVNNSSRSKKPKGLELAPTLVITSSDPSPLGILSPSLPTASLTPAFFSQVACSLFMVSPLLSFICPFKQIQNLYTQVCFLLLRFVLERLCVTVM
Method in brief: as §1

ETV2 = molecular target: T4, ETV2 (Homo sapiens, UniProt O00321 1-342); conditions: protein: recombinant; tags: N-terminal GST; dsDNA, one strand shown
T4 sequence: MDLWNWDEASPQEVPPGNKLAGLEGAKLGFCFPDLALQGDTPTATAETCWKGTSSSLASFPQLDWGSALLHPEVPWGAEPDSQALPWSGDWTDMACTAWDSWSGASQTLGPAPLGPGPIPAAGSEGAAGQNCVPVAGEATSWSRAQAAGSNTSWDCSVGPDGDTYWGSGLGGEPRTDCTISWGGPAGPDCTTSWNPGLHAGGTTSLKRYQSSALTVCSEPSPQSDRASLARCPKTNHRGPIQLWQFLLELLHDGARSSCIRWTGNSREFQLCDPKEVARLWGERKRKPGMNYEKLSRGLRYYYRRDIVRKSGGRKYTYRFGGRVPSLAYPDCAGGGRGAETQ
Method in brief: as §1

ELF3 = molecular target: T5, ELF3 (Homo sapiens, UniProt P78545 1-371); conditions: protein: recombinant; tags: N-terminal GST; dsDNA, one strand shown
T5 sequence: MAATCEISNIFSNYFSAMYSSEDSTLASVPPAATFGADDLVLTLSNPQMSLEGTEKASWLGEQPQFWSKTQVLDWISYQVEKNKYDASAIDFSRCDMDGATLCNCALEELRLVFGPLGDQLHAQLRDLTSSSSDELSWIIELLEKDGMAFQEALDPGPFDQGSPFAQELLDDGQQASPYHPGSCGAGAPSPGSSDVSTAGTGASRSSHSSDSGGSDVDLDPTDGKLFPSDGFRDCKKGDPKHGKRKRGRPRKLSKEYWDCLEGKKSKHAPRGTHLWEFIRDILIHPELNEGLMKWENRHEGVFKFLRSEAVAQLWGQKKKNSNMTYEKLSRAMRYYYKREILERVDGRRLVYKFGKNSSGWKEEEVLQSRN
Method in brief: as §1

CRX = CRX (Homo sapiens, UniProt O43186 1-299); conditions: protein: recombinant; tags: N-terminal GST; dsDNA, one strand shown
Method in brief: as §1

ETV1 = ETV1 (Homo sapiens, UniProt P50549 1-477); conditions: protein: recombinant; tags: N-terminal GST; dsDNA, one strand shown
Method in brief: as §1

ERF = molecular target: T6, ERF (Homo sapiens, UniProt P50548 1-548); conditions: protein: recombinant; tags: N-terminal GST; dsDNA, one strand shown
T6 sequence: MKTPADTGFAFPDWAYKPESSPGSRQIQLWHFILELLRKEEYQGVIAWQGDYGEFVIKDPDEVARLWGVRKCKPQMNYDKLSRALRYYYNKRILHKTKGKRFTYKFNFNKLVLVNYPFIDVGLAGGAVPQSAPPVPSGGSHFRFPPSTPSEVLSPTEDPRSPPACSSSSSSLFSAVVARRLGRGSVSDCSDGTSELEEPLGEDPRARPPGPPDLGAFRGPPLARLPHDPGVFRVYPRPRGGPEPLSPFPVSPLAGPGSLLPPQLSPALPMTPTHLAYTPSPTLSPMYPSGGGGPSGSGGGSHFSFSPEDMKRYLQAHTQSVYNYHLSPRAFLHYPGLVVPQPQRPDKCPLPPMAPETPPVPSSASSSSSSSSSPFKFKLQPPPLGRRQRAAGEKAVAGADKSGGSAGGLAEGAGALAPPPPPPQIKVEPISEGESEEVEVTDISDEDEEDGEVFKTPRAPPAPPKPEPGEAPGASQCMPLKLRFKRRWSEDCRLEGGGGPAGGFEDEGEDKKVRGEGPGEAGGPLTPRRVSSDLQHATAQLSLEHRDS
Method in brief: as §1

ETV3L = molecular target: T7, ETV3L (Homo sapiens, UniProt Q6ZN32 1-361); conditions: protein: recombinant; tags: N-terminal GST; dsDNA, one strand shown
T7 sequence: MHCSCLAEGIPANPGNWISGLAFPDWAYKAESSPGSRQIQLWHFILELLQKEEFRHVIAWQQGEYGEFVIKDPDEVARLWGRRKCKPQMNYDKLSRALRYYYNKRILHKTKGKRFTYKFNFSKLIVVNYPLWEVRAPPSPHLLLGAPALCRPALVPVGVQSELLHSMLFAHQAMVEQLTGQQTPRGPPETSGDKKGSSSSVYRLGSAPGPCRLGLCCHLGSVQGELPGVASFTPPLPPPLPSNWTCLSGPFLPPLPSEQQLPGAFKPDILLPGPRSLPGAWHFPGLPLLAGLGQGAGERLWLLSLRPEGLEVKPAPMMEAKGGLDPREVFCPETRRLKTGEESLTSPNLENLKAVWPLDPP
Method in brief: as §1

ETS2 = molecular target: T8, ETS2 (Homo sapiens, UniProt P15036 1-469); conditions: protein: recombinant; tags: N-terminal GST; dsDNA, one strand shown
T8 sequence: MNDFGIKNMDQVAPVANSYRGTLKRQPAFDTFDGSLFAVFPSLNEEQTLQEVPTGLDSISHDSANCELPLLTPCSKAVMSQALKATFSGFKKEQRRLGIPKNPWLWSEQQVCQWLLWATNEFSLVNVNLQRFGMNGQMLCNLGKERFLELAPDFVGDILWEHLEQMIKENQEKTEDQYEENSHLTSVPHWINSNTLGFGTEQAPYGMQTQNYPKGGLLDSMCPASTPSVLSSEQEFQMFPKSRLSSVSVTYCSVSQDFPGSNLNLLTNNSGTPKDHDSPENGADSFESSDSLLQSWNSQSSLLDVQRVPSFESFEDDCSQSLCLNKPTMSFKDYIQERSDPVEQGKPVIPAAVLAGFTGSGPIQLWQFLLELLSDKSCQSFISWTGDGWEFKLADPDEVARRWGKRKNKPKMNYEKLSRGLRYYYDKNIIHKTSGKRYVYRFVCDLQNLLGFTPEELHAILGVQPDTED
Method in brief: as §1

SPDEF = molecular target: T9, SPDEF (Homo sapiens, UniProt O95238 1-335); conditions: protein: recombinant; tags: N-terminal GST; dsDNA, one strand shown
T9 sequence: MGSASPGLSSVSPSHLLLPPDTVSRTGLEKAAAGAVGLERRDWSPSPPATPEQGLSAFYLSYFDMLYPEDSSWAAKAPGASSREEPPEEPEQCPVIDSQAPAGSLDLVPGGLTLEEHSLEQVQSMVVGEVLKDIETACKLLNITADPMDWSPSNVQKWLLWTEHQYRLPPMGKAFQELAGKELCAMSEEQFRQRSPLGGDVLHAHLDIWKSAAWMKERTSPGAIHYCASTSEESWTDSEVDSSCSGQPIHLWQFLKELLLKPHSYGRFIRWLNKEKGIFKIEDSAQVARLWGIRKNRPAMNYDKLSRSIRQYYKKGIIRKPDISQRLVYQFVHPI
Method in brief: as §1

ETV7 = molecular target: T10, ETV7 (Homo sapiens, UniProt Q9Y603 1-341); conditions: protein: recombinant; tags: N-terminal GST; dsDNA, one strand shown
T10 sequence: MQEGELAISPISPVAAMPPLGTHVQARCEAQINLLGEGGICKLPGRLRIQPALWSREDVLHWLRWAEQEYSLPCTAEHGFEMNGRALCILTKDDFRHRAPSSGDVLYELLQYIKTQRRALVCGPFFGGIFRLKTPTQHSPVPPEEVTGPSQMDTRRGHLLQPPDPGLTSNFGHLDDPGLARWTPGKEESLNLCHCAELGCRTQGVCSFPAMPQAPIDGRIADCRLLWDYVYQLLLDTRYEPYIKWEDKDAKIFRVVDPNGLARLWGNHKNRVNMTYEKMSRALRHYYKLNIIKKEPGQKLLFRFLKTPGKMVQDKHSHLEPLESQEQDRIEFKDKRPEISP
Method in brief: as §1

ELF5 = molecular target: T11, ELF5 (Homo sapiens, UniProt Q9UKW6-2 1-255); conditions: protein: recombinant; tags: N-terminal GST; dsDNA, one strand shown
T11 sequence: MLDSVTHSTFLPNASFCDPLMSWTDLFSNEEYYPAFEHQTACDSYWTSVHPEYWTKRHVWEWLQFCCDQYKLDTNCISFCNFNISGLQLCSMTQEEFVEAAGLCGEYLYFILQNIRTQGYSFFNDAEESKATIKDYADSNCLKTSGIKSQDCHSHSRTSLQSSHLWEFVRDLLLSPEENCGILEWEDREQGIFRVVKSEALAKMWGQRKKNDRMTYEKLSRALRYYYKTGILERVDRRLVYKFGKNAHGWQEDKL
Method in brief: as §1

ETV3 = molecular target: T12, ETV3 (Homo sapiens, UniProt P41162-2 1-143); conditions: protein: recombinant; tags: N-terminal GST; dsDNA, one strand shown
T12 sequence: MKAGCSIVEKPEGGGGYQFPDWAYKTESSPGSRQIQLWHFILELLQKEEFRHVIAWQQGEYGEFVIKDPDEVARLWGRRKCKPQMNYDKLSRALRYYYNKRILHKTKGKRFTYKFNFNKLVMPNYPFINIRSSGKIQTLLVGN
Method in brief: as §1

ETV6 = ETV6 (Homo sapiens, UniProt P41212 1-452); conditions: protein: recombinant; tags: N-terminal GST; dsDNA, one strand shown
Method in brief: as §1

Sequence of ETV5 (P41161 whole entry): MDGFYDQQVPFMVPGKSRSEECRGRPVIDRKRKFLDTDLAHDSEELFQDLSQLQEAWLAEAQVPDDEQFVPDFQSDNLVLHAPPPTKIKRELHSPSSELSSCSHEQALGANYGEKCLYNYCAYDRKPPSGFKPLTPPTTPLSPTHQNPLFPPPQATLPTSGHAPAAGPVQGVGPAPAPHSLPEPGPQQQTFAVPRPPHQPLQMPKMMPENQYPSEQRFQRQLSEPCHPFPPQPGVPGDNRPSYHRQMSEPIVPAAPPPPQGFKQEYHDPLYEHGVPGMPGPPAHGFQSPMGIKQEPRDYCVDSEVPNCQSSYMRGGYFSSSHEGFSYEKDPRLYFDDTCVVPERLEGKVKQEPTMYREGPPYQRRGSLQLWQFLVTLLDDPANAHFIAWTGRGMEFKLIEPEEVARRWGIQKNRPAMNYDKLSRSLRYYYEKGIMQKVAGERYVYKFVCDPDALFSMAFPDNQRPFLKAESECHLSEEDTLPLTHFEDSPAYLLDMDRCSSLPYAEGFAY
Sequence of ETV6 (P41212 whole entry): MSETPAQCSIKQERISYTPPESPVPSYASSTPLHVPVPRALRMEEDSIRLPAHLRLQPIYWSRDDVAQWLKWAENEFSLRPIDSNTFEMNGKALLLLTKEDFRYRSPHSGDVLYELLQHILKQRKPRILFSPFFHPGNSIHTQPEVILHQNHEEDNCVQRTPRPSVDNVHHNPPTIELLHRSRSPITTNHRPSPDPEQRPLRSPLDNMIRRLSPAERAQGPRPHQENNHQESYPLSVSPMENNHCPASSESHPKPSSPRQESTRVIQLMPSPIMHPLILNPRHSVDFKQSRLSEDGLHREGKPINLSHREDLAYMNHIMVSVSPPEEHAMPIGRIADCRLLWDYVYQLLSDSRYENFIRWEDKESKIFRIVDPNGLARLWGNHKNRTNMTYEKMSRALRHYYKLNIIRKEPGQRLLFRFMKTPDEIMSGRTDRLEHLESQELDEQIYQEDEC
Sequence of CRX (O43186 whole entry): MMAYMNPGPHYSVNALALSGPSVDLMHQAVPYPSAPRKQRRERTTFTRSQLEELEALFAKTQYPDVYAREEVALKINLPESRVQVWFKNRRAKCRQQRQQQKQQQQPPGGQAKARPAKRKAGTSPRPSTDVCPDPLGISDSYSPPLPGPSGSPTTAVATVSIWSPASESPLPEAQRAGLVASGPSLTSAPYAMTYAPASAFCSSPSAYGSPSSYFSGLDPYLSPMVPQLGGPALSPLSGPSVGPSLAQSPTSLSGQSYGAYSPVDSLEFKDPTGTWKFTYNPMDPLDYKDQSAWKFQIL
Sequence of ELF4 (Q99607 whole entry): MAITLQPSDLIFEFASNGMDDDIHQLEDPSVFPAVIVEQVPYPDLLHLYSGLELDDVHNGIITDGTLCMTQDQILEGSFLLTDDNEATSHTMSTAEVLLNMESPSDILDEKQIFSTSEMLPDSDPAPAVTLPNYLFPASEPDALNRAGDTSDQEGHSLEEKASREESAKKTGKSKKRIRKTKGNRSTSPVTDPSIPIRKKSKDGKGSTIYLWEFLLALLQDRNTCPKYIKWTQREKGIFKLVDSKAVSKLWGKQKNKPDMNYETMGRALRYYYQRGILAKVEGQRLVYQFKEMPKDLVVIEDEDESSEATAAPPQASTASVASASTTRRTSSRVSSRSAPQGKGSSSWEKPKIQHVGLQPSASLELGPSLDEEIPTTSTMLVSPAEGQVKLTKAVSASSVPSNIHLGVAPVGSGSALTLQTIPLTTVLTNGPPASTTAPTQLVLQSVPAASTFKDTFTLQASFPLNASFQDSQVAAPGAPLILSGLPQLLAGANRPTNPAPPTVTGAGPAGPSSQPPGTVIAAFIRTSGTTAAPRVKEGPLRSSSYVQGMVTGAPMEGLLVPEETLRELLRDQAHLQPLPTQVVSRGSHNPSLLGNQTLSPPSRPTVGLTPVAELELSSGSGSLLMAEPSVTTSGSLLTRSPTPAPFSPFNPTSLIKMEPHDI
Sequence of ETV1 (P50549 whole entry): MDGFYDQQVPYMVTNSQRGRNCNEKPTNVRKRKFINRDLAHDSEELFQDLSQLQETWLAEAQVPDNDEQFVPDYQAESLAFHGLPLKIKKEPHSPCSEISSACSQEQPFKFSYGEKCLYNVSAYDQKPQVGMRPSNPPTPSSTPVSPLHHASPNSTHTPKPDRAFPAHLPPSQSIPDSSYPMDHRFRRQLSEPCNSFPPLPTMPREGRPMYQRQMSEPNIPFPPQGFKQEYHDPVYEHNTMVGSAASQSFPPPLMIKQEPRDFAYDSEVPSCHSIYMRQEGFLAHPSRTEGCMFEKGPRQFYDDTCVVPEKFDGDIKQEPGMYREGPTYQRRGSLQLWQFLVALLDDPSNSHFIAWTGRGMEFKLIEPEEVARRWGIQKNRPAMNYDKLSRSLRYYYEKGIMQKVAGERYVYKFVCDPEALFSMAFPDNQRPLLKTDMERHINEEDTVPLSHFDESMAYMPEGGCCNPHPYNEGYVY
Sequence of HSF1 (Q00613 whole entry): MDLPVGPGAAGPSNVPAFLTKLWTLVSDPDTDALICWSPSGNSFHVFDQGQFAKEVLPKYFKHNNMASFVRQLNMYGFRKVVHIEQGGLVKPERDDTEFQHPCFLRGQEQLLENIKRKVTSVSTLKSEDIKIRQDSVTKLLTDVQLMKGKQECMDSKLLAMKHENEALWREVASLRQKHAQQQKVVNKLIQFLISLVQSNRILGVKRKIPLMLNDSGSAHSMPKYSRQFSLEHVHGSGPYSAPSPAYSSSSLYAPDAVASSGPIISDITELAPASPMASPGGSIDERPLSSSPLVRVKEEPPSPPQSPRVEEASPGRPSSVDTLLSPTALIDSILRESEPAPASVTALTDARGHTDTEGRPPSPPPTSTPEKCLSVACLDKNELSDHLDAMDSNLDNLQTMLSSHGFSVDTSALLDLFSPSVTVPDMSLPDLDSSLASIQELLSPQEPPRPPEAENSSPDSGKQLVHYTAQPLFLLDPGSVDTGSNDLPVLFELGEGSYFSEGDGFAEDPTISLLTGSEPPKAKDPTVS

Sequence: ACTTGC
- binding signal (FEV): 1.4 fold enrichment (6-mer frequency, TF over GST control)
- binding signal (ETV5): 1.49 fold enrichment (6-mer frequency, TF over GST control)
- binding signal (HSF1): 1.25 fold enrichment (6-mer frequency, TF over GST control)
- binding signal (SPIC): 1.36 fold enrichment (6-mer frequency, TF over GST control)
- binding signal (ELF4): 1.47 fold enrichment (6-mer frequency, TF over GST control)
- binding signal (ELK4): 1.44 fold enrichment (6-mer frequency, TF over GST control)
- binding signal (ETV2): 1.36 fold enrichment (6-mer frequency, TF over GST control)
- binding signal (ELF3): 1.79 fold enrichment (6-mer frequency, TF over GST control)
- binding signal (CRX): 1.12 fold enrichment (6-mer frequency, TF over GST control)
- binding signal (ETV1): 1.37 fold enrichment (6-mer frequency, TF over GST control)
- binding signal (ERF): 1.3 fold enrichment (6-mer frequency, TF over GST control)
- binding signal (ETV3L): 1.48 fold enrichment (6-mer frequency, TF over GST control)
- binding signal (ETS2): 1.32 fold enrichment (6-mer frequency, TF over GST control)
- binding signal (SPDEF): 1.44 fold enrichment (6-mer frequency, TF over GST control)
- binding signal (ETV7): 1.37 fold enrichment (6-mer frequency, TF over GST control)
- binding signal (ELF5): 1.47 fold enrichment (6-mer frequency, TF over GST control)
- binding signal (ETV3): 1.49 fold enrichment (6-mer frequency, TF over GST control)
- binding signal (ETV6): 1.52 fold enrichment (6-mer frequency, TF over GST control)
